# FMDV FLuc – shows antiviral activity against foot and mouth disease virus; FMDV antiviral cell assay, firefly luciferase signal; Potency, µM (doses to about 57.5 µM), actives largely listed as inhibitors; hit rate 0.23% among 120,000; AID 1745856; further: nearly all actives have a fitted effect of over 60% in size
# FMDV Renilla – antivirals against foot and mouth disease virus replicon; FMDV replicon cells, Renilla luciferase signal; Potency, µM (doses to about 57.5 µM), usual class: inhibitors; hit rate 0.32% among 120,000; AID 1745857; further: nearly all actives have a fitted effect of over 55% in size
# A number is an active result; . = inactive; ? = inconclusive; [ ] = another dose, or the depositor's remark. Hits are enriched below; roughly 0.51% of the tested compounds scored in any of these assays. The call rests on the fitted dose curve.
SMILES,FMDV FLuc,FMDV Renilla
O=C(Nc1nc2ccccc2[nH]1)c1cccc(S(=O)(=O)N2CCc3ccccc32)c1,.,?
CCc1ccc(-c2nc(SCC(=O)N3CCCC3c3ccc4c(c3)OCCCO4)n[nH]2)cc1 (stereo not drawn),?,28µM
Cc1c(C)c2ccc(OCC(=O)C(C)(C)C)c(C)c2oc1=O,.,.
COc1ccc(N2CCN(S(=O)(=O)c3csc(C(N)=O)c3)CC2)cc1,.,.
COCCn1c(SCC(=O)c2ccc3c(c2)OCCCO3)nnc1-c1ccc(Cl)cc1,.,.
COc1ccc(C(=O)Nc2ccc(S(=O)(=O)N(Cc3ccccc3)c3ccccc3)cc2)cc1,5.01µM,5.01µM
COC(=O)c1cc(OC(=O)CCc2ccc(OC)c(Br)c2)cc(C(=O)OC)c1,.,.
Cc1cccc(NC(=O)c2sc3nc4c(cc3c2N)CN(Cc2ccccc2)CC4)c1,.,.
C=CCNc1nc2c(c(=O)n(C)c(=O)n2C)n1CC(O)COc1ccc(OC)cc1 (stereo not drawn),?,22.4µM
Oc1c(Br)cc(Cl)cc1Cc1cc(Cl)cc(Br)c1O,?,3.5µM
O=Cc1cc(Cl)c(O)c(Br)c1,.,.
O=C(Nc1ccncc1)c1ccc(SC(F)(F)F)cc1,?,20µM
Cc1nc(N2CCCC2)ncc1C(=O)NCc1ccc(F)cc1,.,.
CCN(CC)S(=O)(=O)c1cc(-c2onc(C)c2C)ccc1OC,.,.
COc1cccc(CNc2nc3ccccc3nc2C(=O)OCC(C)C)c1,.,.
O=C(CSc1ccc2ccccc2n1)Nc1ccc2c(c1)CCC2,.,.
Cc1nc2cc(F)ccc2cc1C(=O)NCc1ccc(C(=O)N2CCCC2)cc1,6.3µM,2.5µM
CCOC(=O)c1cccc(Nc2nc3ccccc3nc2NS(=O)(=O)c2ccccc2)c1,.,.
CCOC(=O)c1cnc2ccc(OCC)cc2c1Nc1ccccc1OCC,.,.
O=C(c1cc(C2=NNC(=Nc3ccccc3F)SC2)c[nH]1)N1CCCC1,.,.
Cc1cc(C)c(C(N)CO)cc1C (stereo not drawn),.,.
Cn1c(=O)c2c(nc(Cl)n2CC(=O)c2ccc(C(C)(C)C)cc2)n(C)c1=O,?,11µM
Cc1ccc(-c2nc(SCC(=O)N3CCCC3c3ccc4c(c3)OCCO4)n[nH]2)cc1 (stereo not drawn),?,20µM
COc1ccc2c(c1)c(C(C)=O)c(C)n2Cc1ccccc1,20µM,?
Cn1c(SCc2nc(-c3ccc(C(F)(F)F)cc3)no2)nc2ccsc2c1=O,22µM,18µM
SMILES,FMDV FLuc,FMDV Renilla
CCOC(=O)N1CCc2c(sc(NCc3ccc(OC)c(OC)c3OC)c2C(=O)Nc2ccc(OC)cc2OC)C1,.,.
COc1ccc(NS(=O)(=O)c2ccc(-n3cccn3)cc2)cc1OC,8.91µM,?
CCc1nc2ccccc2c(C(=O)OCC(=O)NC(N)=O)c1C,.,.
COc1ccccc1CNC(=O)c1c(O)nc2c(C)cccn2c1=O,?,35.5µM
CC(=O)c1ccc(NC(=O)c2cccc(NC(=O)N3CCSc4ncccc43)c2)cc1,3.2µM,.
Cn1c(=O)c2c(nc(Br)n2CC(=O)c2ccc(F)cc2)n(C)c1=O,.,.
COc1ccccc1CNC(=O)CN1C(=O)CCCc2ccccc21,.,.
CC(=O)c1[nH]c(C)c(C(=O)NCc2ccc(Cl)cc2)c1C,11.2µM,?
Cc1ccc(C)c(N2CCN(c3cc(C)nc4nc(-c5ccco5)nn34)CC2)c1,.,.
Cc1nc(/C=C/c2ccc(Cl)cc2)sc1C(=O)O,0.89µM,.
O=C(COc1ccccc1)Nc1ccc(S(=O)(=O)N(Cc2ccccc2)c2ccccc2)cc1,.,.
COc1cc(/C=N/OCc2cccc(C(F)(F)F)c2)ccc1OCc1ccc(Cl)cc1,.,.
CCC(CC)NC(=O)c1cccc(OC)c1,.,.
Fc1ccccc1-c1nc(-c2cccc(Br)c2)no1,.,.
Cc1[nH]c2ccccc2c1C(=O)C(C)OC(=O)c1ccc2c(c1)NC(=O)CS2 (stereo not drawn),35µM,?
CCCn1c(-n2nc(CC)cc2CC)nc2c1c(=O)n(CC(N)=O)c(=O)n2C,.,.
Cc1cccc(Cn2c(NCCN3CCOCC3)nc3c2c(=O)n(C)c(=O)n3C)c1,.,.
Cc1nsc(N)c1C(=O)OCc1csc(-c2ccccc2)n1,.,1.78µM
Cc1ccc(C(=O)NCc2ccc(N3CCCC3)nc2)cc1F,.,.
CCOc1ccc2ccccc2c1C=O,.,.
COc1ccc(CNCCc2ccc(F)cc2)cc1,.,.[1.06 µM]
Fc1ccc(-c2cc(C(F)(F)F)nc(NCc3ccccc3)n2)cc1,.,.
COc1ccc(F)cc1C(=O)/C=C/c1cccc(C#N)c1,3.5µM,?
CN(C)S(=O)(=O)c1ccc(C(=O)OCc2csc(-c3ccccc3)n2)cc1,.,.
CCn1ncc(Cl)c1CNC(=O)C1CCCN(S(=O)(=O)c2cnn(C)c2C)C1 (stereo not drawn),.,.
SMILES,FMDV FLuc,FMDV Renilla
CC(C)(C)C(=O)NC(Nc1ccc2ccccc2c1)C(Cl)(Cl)Cl (stereo not drawn),.,.
CCOC(=O)C1=C(Nc2ccccc2)O/C(=C\c2ccc(OC(F)F)cc2OC(F)F)C1=O,10µM,?
CCOc1cc(C2CC(=O)Nc3c(-c4ccc(OC)cc4)csc32)ccc1OCC(N)=O (stereo not drawn),12.6µM,8.91µM
CCNCc1ccc(-c2ccc(F)c(Cl)c2)o1,.,.
COc1ccc(N2CCCCS2(=O)=O)cc1S(=O)(=O)Nc1ccc(Cl)cc1,.,.
O=C(Cc1ccccc1Cl)NCc1cccc(C(=O)Nc2ccccc2)c1,.,.
CCSC1=N/C(=C\c2cc(C)ccc2C)C(=O)S1,.,.
O=C(CCCCl)Nc1ncc(Cc2cccc(Cl)c2)s1,.,.
O=C(c1cc(-c2ccc(Cl)cc2)on1)N(Cc1ccco1)Cc1cccs1,.,.
CCOC(=O)c1[nH]c(C)c(C(=O)NCc2ccc(F)cc2)c1C,.,.
CC(=O)Nc1ccc(NC(=O)C(C)OC(=O)c2ccc3c(c2)NC(=O)CS3)cc1 (stereo not drawn),.,.[1.06 µM]
COc1ccc(-c2onc(C)c2C)cc1S(=O)(=O)N(C)Cc1ccco1,32µM,?
N#C/C(=C\c1ccc(OCc2ccc(C#N)cc2)cc1)c1nc2ccccc2[nH]1,.,4µM
O=C(CSc1ccc(N2CCC(C(=O)N3CCCCC3)CC2)nn1)Nc1ccc2c(c1)CCC2,4µM,3.2µM
COc1ccc(NC(=O)COc2ccccc2C)c2cccnc12,?,14µM
COc1ccc(C)cc1NC(=O)c1cc(-c2ccc(C)o2)nc2ccccc12,.,.
CC(C)c1cnc2c(c1SCC(=O)c1ccc(Cl)cc1)c(=O)n(C)c(=O)n2C,.,25µM
Cc1nc2cc(NC(=O)COc3ccc(Br)cc3F)ccc2o1,.,.
CC(NC(=O)C(C#N)C(=O)c1ccc(F)cc1)c1ccccc1 (stereo not drawn),.,.
COc1ccc(CCNCc2ccc(Br)cc2)cc1,.,13µM
CCCSc1ncc(Cl)c(C(=O)N(Cc2ccc(Cl)cc2)Cc2ccco2)n1,.,.
O=C(CSc1nnnn1C1CC1)N1CCCC1c1ccc2c(c1)OCCO2 (stereo not drawn),.,.
CCCN(Cc1ccccc1)Cc1cc(=O)oc2ccc(OC)cc12,.,.
CCCS(=O)(=O)c1ncc(Cl)c(C(=O)N(Cc2ccccc2)Cc2ccco2)n1,22µM,.
O=C(CCN1CCC(c2ccccc2)C1)c1ccc2ccccc2c1 (stereo not drawn),.,.
Cc1c(C#N)c(NC(=O)CSc2nnnn2C)n(CC2CCCO2)c1C (stereo not drawn),.,.
C=CCNC(=O)NC(=O)COC(=O)c1c(C)c(CC)nc2ccccc12,18µM,25µM

# From PubChem
